Reference: PubChem BioAssay AID485317 (Broad Institute, 2010)
The whole screen tested about 290,000 compounds, of which about 11,000 (3.8%) were called active.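 Rule for the calls: active = mean replicate inhibition above about 79%, with every replicate also reaching it (limit read from the data); inconclusive = only one of the two criteria met; inactive = mean below limit and not every replicate reaching it.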 Only a selection was taken, and actives are over-represented in it overall.

biological target: FAD-linked sulfhydryl oxidase ALR (Homo sapiens) (UniProt P55789); test: inhibitors of human ALR sulfhydryl oxidase, primary screen, biochemical, H2O2 detection, HRP-luminol luminescence, single point (AID 485317); conditions: purified ALR, DTT oxidation, hits give high values, concentration not given here
Sequence (P55789 whole entry, looked up): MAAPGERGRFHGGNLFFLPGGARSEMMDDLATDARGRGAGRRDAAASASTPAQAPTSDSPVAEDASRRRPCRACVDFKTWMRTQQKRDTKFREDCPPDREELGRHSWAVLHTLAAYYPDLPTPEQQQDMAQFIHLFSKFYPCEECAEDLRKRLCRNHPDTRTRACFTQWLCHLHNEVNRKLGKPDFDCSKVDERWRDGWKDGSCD

inhibition, inactive:
O=C(O)CCC(=O)Nc1ccc(N2CCOCC2)cc1 -4.54%
O=C(Nc1ccc(NC(=O)c2ccc3c(c2)OCO3)cc1)c1cccc(Cl)c1 4%
O=[N+]([O-])c1ccc(O)c(/C=N/Nc2ccccc2[N+](=O)[O-])c1 -10.4%
CC(=O)c1cccc(OCC(=O)OCC(=O)Nc2cc(S(=O)(=O)N3CCCCC3)ccc2C)c1 -1.77%
COc1ccc(-c2nc3c(s2)CCc2onc(-c4ccc(Br)cc4)c2-3)cc1 -11%
Cc1cc(C)n2nc(C(=O)OCC(=O)N(C)CC(=O)Nc3ccc(F)cc3)nc2n1 2.76%
COc1ccc(Cc2nnc(SCC(=O)N(c3ccccc3)C(C)C)n(N)c2=O)cc1 -4.76%
Cc1cc(N2CCCC2)ccc1NC(=O)COc1ccc(Cl)cc1 -0.012%
Cc1ccc(NC(=O)CSc2nc(=O)n(CCN(C)C)c3c2CCCC3)c(C)c1 5.62%
O=C(CN1C(=O)c2ccccc2S1(=O)=O)NC1CCCCC1 -2.86%
NC(=O)c1c(NC(=O)c2ccccc2)sc2c1CCCC2 -3.69%
Cc1cccc(N=C2SC(C)CN2C(=O)CN2C(=O)NC3(CCCC3)C2=O)c1 (centres undefined) 2.77%
CC1CCN(C(=O)COC(=O)c2cc(=O)[nH]c3ccccc23)CC1 2.67%
CC1Sc2ccc(C(=O)NCc3ccccc3Cl)cc2NC1=O (centres undefined) -5.05%
Cc1ccc(-c2nnc(Nc3ccc(C(=O)N(C)C)cc3)c3ccccc23)cc1S(N)(=O)=O -2.47%
O=C(CN1CCOC1=O)N1CCCC(Nc2ccc(F)c(F)c2)C1 (centres undefined) 12.5%
COc1ccccc1N1CCN(/N=C/c2ccc(O)cc2O)CC1 1.54%
CCn1c(=S)[nH]c2cc(S(=O)(=O)N3CCOCC3)ccc21 67.1%
CC1CCCCC12NC(=O)N(CC(=O)OCC(=O)NCc1ccc(F)cc1)C2=O (centres undefined) -8.04%
O=C(CSc1nc2ccccc2c(=O)n1-c1ccccc1F)N1CCOCC1 -2.73%
CS(=O)(=O)N(CC(=O)N1CCc2ccccc2C1)c1ccc(Br)cc1 -3.9%
CN(C(=O)COC(=O)Cc1ccccc1[N+](=O)[O-])C1CCS(=O)(=O)C1 (centres undefined) -19.5%
CC(C)(C)OC(=O)C[C@@H]1C/C=C\C[C@@H](CC(=O)N(CCO)Cc2ccccc2)C(=O)N[C@H](Cc2ccccc2)COC1=O -5.13%
Cc1ccccc1-c1cc(C(=O)NCC2CC2)n(CC2CC(c3cccnc3)=NO2)n1 (centres undefined) 10.4%
CCOC(=O)[C@H]1[C@H]2COc3ccc(C)cc3[C@@H]2N2C(=O)CN(Cc3ccc(F)cc3)C(=O)[C@@]12C -13.6%
O=C(CN1C(=O)NC2(CCCC2)C1=O)Nc1cc(C(F)(F)F)ccc1N1CCOCC1 -1.5%
COc1ccc(/C=N/Nc2cc(N3CCOCC3)nc(C)n2)c(OC)c1 32.1%
CCN(C[C@H]1N[C@@](CC)(C(=O)OC)[C@H]2C(=O)N(Cc3ccccc3)C(=O)[C@@H]12)S(=O)(=O)c1ccc(C(F)(F)F)cc1 17.3%
CC(C(=O)N(C)CC(=O)Nc1ccccc1C(F)(F)F)N1C(=O)c2ccccc2C1=O (centres undefined) -4.96%
O=C(Nc1ccon1)c1nc[nH]c1C(=O)NCc1ccccc1 -9.59%
CCOc1ccc(-c2cc(C(=O)N/N=C/c3ccc(O)cc3)c3ccccc3n2)cc1 1.65%
CCCCn1c(=S)[nH]c2cc(S(=O)(=O)N3CCCCC3)ccc21 9.62%
COc1ccc(C2(C)ON(c3ccccc3C(F)(F)F)C2=O)cc1 (centres undefined) 1.44%
C=CC[C@@H](CC(=O)NCCO)C(=O)N[C@H](C)COC(=O)[C@@H](CC=C)CC(=O)OC(C)(C)C 4.16%
COc1cc(C(=O)NCc2ccncc2)cc(Br)c1OCc1ccccc1 -6.06%
CC(C)CN(C(=O)COC(=O)c1ccc2ccccc2c1)c1c(N)n(Cc2ccccc2)c(=O)[nH]c1=O 1.44%
CCOc1ccccc1Nc1nnc(SCC(=O)NCC2CCCO2)s1 (centres undefined) 1.03%
CC(=O)C1=C(C)NC2=C(C(=O)CC(C)(C)C2)C1C (centres undefined) -3.96%
CCc1ccc2nc(Nc3ncc(C(C)=O)c(C)n3)nc(C)c2c1 -4.9%
Nc1c(C(=O)OCC(=O)Nc2ccc(OC(F)F)cc2)[nH]c(=O)[nH]c1=O 9.56%
Cc1ccc(NC(=O)C(c2ccccc2)N2CCN(C(=O)c3ccco3)CC2)cc1 (centres undefined) -2.06%
N#C/C(=C(/O)Cc1cccc2ccccc12)c1nc2ccccc2s1 4.12%
Cn1cccc1C(=O)OCC(=O)NCCc1ccccc1 5.56%
Cc1noc(C)c1NC(=O)Nc1cccc2c1O[C@H](CN(C)C(=O)Nc1ccccc1)[C@@H](C)CN([C@H](C)CO)C2=O 1.38%
COc1ccc(CNC(=O)CNC(=O)c2sc3ccccc3c2Cl)cc1OC -4.54%
Cc1ccc(NC(=O)C/C(N)=N/O)cc1Cl -7.95%
O=C(c1cccs1)N1CCN(C(=O)N2CCOCC2)CC1 5.71%
Cc1nc2nc(SCC(=O)c3ccccc3)[nH]c2cc1Br -4.01%
CN(C(=O)COC(=O)c1ccc(Br)o1)c1c(N)n(Cc2ccccc2)c(=O)[nH]c1=O -5.35%
CN(C(=O)CN1C(=O)/C(=C/c2ccc(Cl)cc2)SC1=S)C1CCS(=O)(=O)C1 (centres undefined) -8.19%
COCCN(C(=O)COC(=O)Cc1cccc(OC)c1)c1c(N)n(Cc2ccccc2)c(=O)[nH]c1=O 3.3%
COc1ccc(-c2nnc(SCC(=O)c3ccc4c(c3)OCCO4)o2)cc1 4.53%
C/C(=N\Nc1ncc(Cl)cc1Cl)c1cccs1 0.466%
COc1ccc([C@H]2CC(=O)C=C(/C=C/c3ccccc3)C2)cc1 1.57%
CCn1c(SC(C)C(=O)Nc2ccc(N3CCOCC3)cc2)nnc1-c1ccco1 (centres undefined) 46.7%
COc1ccc(Cl)cc1NS(=O)(=O)c1cccc(C(=O)NC2CCC(O)CC2)c1 (centres undefined) -6.32%
C/C(CC(=O)Nc1cccc(C(F)(F)F)c1)=N\NC(=O)C(=O)NCC(C)C -10.3%
CSc1ncccc1C(=O)NCC(c1ccco1)N1CCCCC1 (centres undefined) -3.83%
COc1ccc(C(=O)O)cc1S(=O)(=O)NC1CCN(Cc2ccccc2)CC1 -0.811%
Cc1nnc(NC(=O)CSc2nc(C3CCCCC3)nc3ccccc23)s1 -39.6%
O=C(O)CCC(=O)N(Cc1ccccc1)Cc1ccccc1 -2.42%
CC(OC(=O)c1ccc(Cl)cc1O)C(=O)NCCC1=CCCCC1 (centres undefined) -2.95%
CC(C)Oc1ccc(C(=O)NCC(=O)Nc2ccc3c(c2)CCC3)cc1 1.47%
CC(C)(C)N1CC(c2nc3ccccc3n2Cc2ccc(F)cc2)CC1=O (centres undefined) -2.5%
FC(F)(F)c1nnc2sc(-c3ccco3)nn12 -7.15%
Cc1cc(N2C(=O)C(O)=C(C(=O)c3ccc(C)o3)C2c2ccc(OCc3ccccc3)cc2)no1 (centres undefined) 38.2%
COc1cc2c(cc1/C=C1/NC(=O)N(c3ccccc3)C1=O)OCO2 -7.41%
Cc1[nH]c2ccccc2c1/C=N/NC(=O)CNC(=O)c1ccc2c(c1)OCO2 -4.62%
CN1CCN(S(=O)(=O)c2cccc(C(=O)Nc3sccc3C#N)c2)CC1 6.71%
Cc1ccc(C(c2sc3nc(C)nn3c2O)N2CCN(c3ccc(F)cc3)CC2)cc1 (centres undefined) 2.24%
Cc1ccc(C)c(C(=O)COC(=O)Cn2[nH]c(=O)c3ccccc3c2=O)c1 -2.55%
COc1cccc(NC(=O)CC(c2ccc(OC(C)C)cc2)c2ccccc2OC)c1 (centres undefined) 1.22%
C/C(N)=C(/C#N)C(=O)COC(=O)CNS(=O)(=O)c1ccc(C)cc1 -12.8%
COc1ccccc1C(=O)NC(=O)COC(=O)c1ccco1 -0.0405%
CC(C)(C)OC(=O)NCCCCCNC(=O)c1[nH]cnc1C(=O)Nc1nccs1 -6.55%

inhibition, active:
COc1cccc(NC(=O)Cn2c3ccccc3c3nc4n(c(=O)c32)CCS4)c1 85.8%
O=C(C1CC1)N1CCN=C1SCc1ccc(Cl)cc1 98.3%
CC(C)CC(CC(C)C)=NNC(=O)c1ccc(CSc2nncn2C)cc1 98.2%
CCN(CC)c1ccc(NC(=O)CN2CCN(c3ccccn3)CC2)cc1 99.3%
S=c1[nH]nc(/C=C/c2ccccc2)o1 83.4%
CN(CC(=O)NC1CCCCC1)S(=O)(=O)c1cccc2cccnc12 89.5%
O=C(O)c1ccc(Cn2c(=S)[nH]c3cc(Cl)ccc3c2=O)cc1 94.9%
O=C(NNC(=S)Nc1ccc(Br)cc1Cl)c1ccco1 82.2%
CC(=O)Nc1ccc(-c2csc(NC=C3C(=O)OC(C)(C)OC3=O)n2)cc1 98.2%
CC(=O)NNc1cc(=O)c2c(=O)n(C)c(=O)n(C)c2[nH]1 90.2%
O=C(CSC1CC(=O)N(CCc2ccccc2)C1=O)Nc1ccc(Cl)cc1 (centres undefined) 93.5%
CCOc1ccc(/C=N/NC(=O)CSc2ccccn2)cc1O 98.9%
O=C1CCCC(O)=C1N=Nc1ccc2ncsc2c1 97.4%
CC(Sc1cccc[n+]1[O-])C(=O)Nc1cccc(S(=O)(=O)N2CCOCC2)c1 (centres undefined) 96.9%
O=C1NN(c2ccccc2)C(=O)/C1=C/c1ccc(-c2cccc(C(=O)O)c2)o1 98.7%
COc1cccc2c(N/N=C/c3ccco3)cc(C)nc12 91.2%
N=C(N)SCc1cccc2ccccc12 99.3%
CC(=O)Oc1cccc(N2C(=O)CC(Nc3ccc(N4CCOCC4)cc3)C2=O)c1 (centres undefined) 97.2%
CC(=O)c1ccc(NC(=O)CSC(=S)N2CCCC2)cc1 92.8%
